High-throughput results from PubChem BioAssay.
Shown are actives, neighbours in structure and some others; about 5.4% of the full set was active somewhere.
IMPase Li cell: qHTS Assay for Identifying the Cell-Membrane Permeable IMPase Inhibitors: Potentiation with Lithium | Potency, µM (titrated, usually from 59.4 µM), hits mostly inhibitors | AID 1457, 2008 | actives 0.35% (n = 210,000) | CHO-M1 cells, IP1 TR-FRET (IP-One), carbachol + lithium;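 note: IP1 builds up when IMPase is blocked and the TR-FRET signal falls; nearly all actives have a fitted effect of over 50% in size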
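Readout is a homogeneous TR-FRET IP1 immunoassay (Ex 320, Em 665 and 620), where raised cytosolic IP1 lowers signal. Cells were CHO-M1 treated 30 min at 37C with test compounds plus a little lithium; AC50 values came from Hill-equation fitting.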
PNC inhibitor: High Content Assay for Compounds that inhibit the Assembly of the Perinucleolar Compartment | PC3M PTB-GFP, PNC prevalence imaging, 16 h; stronger effect = lower value | activity change (PNC), negative = inhibition, % at 10 µM | actives 3.1% (n = 140,000) | AID 2417, 2010;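 active = readout at or below -70, meaning at least 70% loss of cells showing the perinucleolar compartment, a nuclear body marking cancer cells; inconclusive = readout between -30 and a set limit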
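PC3M cells stably expressing PTB-GFP, 750–1000 cells/well, treated 16 h at 37 °C with compound (23 nl of library stock), in duplicate. After paraformaldehyde fixation and Hoechst stain, imaged at 20x; PNC prevalence scored by image analysis.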
IMPase inh: qHTS Assay for Identifying the Cell-Membrane Permeable IMPase Inhibitors; Inositol monophosphatase 1 (Rattus norvegicus), P97697; CHO-M1 cells, IP1 accumulation, HTRF TR-FRET ratio; inhibition (IP1 accumulation), % at 46.1 µM; 120,000 tested, under 10 active; AID 901, 2007; active = well fitted curve in the direction sought with a large enough effect in the signal ratio, not every such curve was filed as active; inconclusive = small, poorly fitted or top-dose-only effect, or a change in a side signal; inactive = no such curve, though single readings can be large or run the other way; the % refers to the signal ratio;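 note: cells stimulated with carbachol in lithium chloride buffer; higher means more IMPase inhibition seen as more IP1 and lower FRET ratio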
Target sequence (P97697 whole entry, looked up): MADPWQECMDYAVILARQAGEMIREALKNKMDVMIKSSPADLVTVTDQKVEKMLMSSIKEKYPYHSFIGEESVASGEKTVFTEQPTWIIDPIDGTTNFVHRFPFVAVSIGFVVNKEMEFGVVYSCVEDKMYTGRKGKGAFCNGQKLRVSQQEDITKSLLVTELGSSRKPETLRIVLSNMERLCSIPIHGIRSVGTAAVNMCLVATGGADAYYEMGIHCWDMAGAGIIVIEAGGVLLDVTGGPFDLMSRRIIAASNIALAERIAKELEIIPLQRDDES
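CHO-M1 cells (CHO stably expressing M1 receptor), compound up to 46 uM final, stimulated with carbachol (50 uM as added) in buffer with 50mM LiCl, pH 7.4, 30 min at 37C. Cytosolic IP1 read by TR-FRET; AC50 from Hill fits.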
HPGD inh: qHTS Assay for Inhibitors of HPGD (15-Hydroxyprostaglandin Dehydrogenase); Potency, µM, most hits filed as inhibitors; actives 4.3% (n = 150,000); 15-hydroxyprostaglandin dehydrogenase [NAD(+)] (Homo sapiens), P15428; purified HPGD, NADH fluorescence kinetic, PGE2 substrate; AID 894, 2007; active = well fitted inhibition curve with a large enough effect, not every such curve was filed as active; inconclusive = small, poorly fitted or top-dose-only effect, or another doubt; inactive = no such curve, though single readings can be large or run the other way
Target sequence (P15428 whole entry, looked up): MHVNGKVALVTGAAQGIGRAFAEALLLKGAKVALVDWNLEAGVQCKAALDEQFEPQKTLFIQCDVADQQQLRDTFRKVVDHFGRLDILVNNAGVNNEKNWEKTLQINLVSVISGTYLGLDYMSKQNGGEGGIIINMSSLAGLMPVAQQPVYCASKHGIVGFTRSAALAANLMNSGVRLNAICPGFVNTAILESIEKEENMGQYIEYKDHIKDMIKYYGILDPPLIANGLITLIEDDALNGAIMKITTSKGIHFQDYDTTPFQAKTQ
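20 nM HPGD preincubated 15 min at room temperature with compound in 50 mM Tris-HCl pH 8, 0.01% Tween 20. Started with 1 mM NAD+ and 30 uM prostaglandin E2; NADH fluorescence (360/450 nm) read 5 times over 30-s intervals, last minus first.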
15-hLO-2 inh: qHTS Assay for Inhibitors of 15-hLO-2 (15-human lipoxygenase 2) | Potency, µM (highest dose often 57.1 µM), hits mostly inhibitors | actives 0.56% (n = 110,000) | AID 881, 2007 | purified 15hLO-2, xylenol orange hydroperoxide absorbance | Polyunsaturated fatty acid lipoxygenase ALOX15B (Homo sapiens), O15296; note: nearly all actives have a fitted effect of over 60% in size
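Screening format was qHTS against 50 nM purified 15hLO-2 in Hepes pH 7.5 with detergent. Activity follows hydroperoxide formation from 45 uM arachidonic acid, measured as 573:405 nm absorbance ratio of the ferric-xylenol orange complex.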
12-hLO inh: qHTS Assay for Inhibitors of 12-hLO (12-human lipoxygenase); Polyunsaturated fatty acid lipoxygenase ALOX12 (Homo sapiens), P18054; purified 12-hLO, xylenol orange hydroperoxide absorbance; Potency, µM (highest dose often 57.1 µM), usual class: inhibitors; actives 0.12% (n = 150,000); note: nearly all actives have a fitted effect of over 55% in size
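Hydroperoxide formation by human 12-lipoxygenase from 40 uM arachidonic acid was followed colorimetrically via ferric-xylenol orange complex, using the 573/405 nm absorbance ratio. Enzyme concentration was 150 nM, with 30 min reaction at room temperature.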
Large screens that a line does not name were inactive. Unless noted, calls come from the whole dose curve; as a rule, active = well fitted curve in the direction sought with a large enough effect; inconclusive = small, poorly fitted or top-dose-only effect, or another doubt; inactive = no such curve, though single readings can be large; an effect the other way counts as inactive or inconclusive.

O=C(CN1CCN(S(=O)(=O)c2ccc(Br)cc2)CC1)N/N=C/c1cccnc1	PNC inhibitor -90.1 (no result: 15-hLO-2 inh)
CC(C)(C)N(NC(=O)c1ccccc1)C(=O)c1ccc(C(=O)N(NC(=O)c2ccccc2)C(C)(C)C)cc1	PNC inhibitor inconclusive (no result: IMPase inh, 15-hLO-2 inh)
Cc1cc(-c2ccccc2)c(C#N)c(=S)[nH]1	HPGD inh 14.1µM (no result: IMPase inh, 15-hLO-2 inh)
COc1ccc(C(=O)Nc2ccc(-c3nc4ncccc4o3)cc2C)cc1Br	none (no result: IMPase Li cell, PNC inhibitor, HPGD inh, 15-hLO-2 inh, 12-hLO inh)
Cc1cc(O)c(C)c2c1CC[C@H]1[C@H](C)C(=O)O[C@H]21	none (no result: PNC inhibitor, IMPase inh, 15-hLO-2 inh, 12-hLO inh)
O=c1[nH]n2c(=O)c3c([nH]c2c1N=Nc1cccc(C(F)(F)F)c1)CCCC3	none (no result: 15-hLO-2 inh)
Nc1ccnc2c1ncn2[C@@H]1O[C@H](CO)[C@@H](O)[C@H]1O	none (no result: PNC inhibitor, IMPase inh, HPGD inh, 15-hLO-2 inh, 12-hLO inh)
O=C1CCC(c2ccccc2)=NN1	none (no result: PNC inhibitor, IMPase inh, HPGD inh, 15-hLO-2 inh, 12-hLO inh)
COc1ccc2c(c1)Cc1sc(NC(=O)c3ccc(Cl)cc3)nc1-2	none (no result: IMPase Li cell, PNC inhibitor, HPGD inh, 15-hLO-2 inh, 12-hLO inh)
COc1ccc(NCC(=O)Nc2ccc(Cl)cc2C)c(OC)c1	PNC inhibitor inconclusive, HPGD inh 7.94µM
Cc1ccc(CNS(=O)(=O)c2ccc3c(c2)OCCO3)cc1	PNC inhibitor -101.4 (no result: IMPase inh, 15-hLO-2 inh)
Cc1ccc(SCCNC(=S)Nc2ccc(C)c(C)c2)cc1	12-hLO inh 25µM (no result: 15-hLO-2 inh)
Cc1ccc(NC(=O)OCc2ccccc2S(C)=O)cc1 (centres undefined)	none (no result: PNC inhibitor, IMPase inh, HPGD inh, 15-hLO-2 inh, 12-hLO inh)
CNc1ccc(Br)cc(C(=O)/C=C/c2cccc(OC)c2OC)c1=O	IMPase inh inconclusive, HPGD inh 14µM (no result: 15-hLO-2 inh)
c1ccc(-c2nnc3sc(CN4CCc5ccccc54)cn23)cc1	HPGD inh 11µM (no result: 15-hLO-2 inh)
O=C(O)C(Cc1ccccc1)Cc1ccccc1	none (no result: PNC inhibitor, IMPase inh)
O=C(CSc1cccc2cccc(Cl)c12)OCC(=O)N1CCN(C(=O)c2ccco2)CC1	IMPase Li cell 10µM, HPGD inh inconclusive
O=C(CCSc1nc(-c2ccco2)cc(C(F)(F)F)n1)NCC1CCCO1 (centres undefined)	HPGD inh inconclusive
CCC(C)(C(=O)NC1CCCC1)N(Cc1cccs1)C(C)=O (centres undefined)	PNC inhibitor -100.0 (no result: 15-hLO-2 inh)
O=c1c2cn[nH]c2[nH]c(=S)n1-c1ccccc1	PNC inhibitor inconclusive, HPGD inh 28µM (no result: 15-hLO-2 inh)
CSCCC(NC(=O)c1ccccc1)C(=O)OCC(=O)c1ccc[nH]1 (centres undefined)	none (no result: IMPase inh, 15-hLO-2 inh)
c1ccc(Cc2nnc3sc(-c4ccccn4)nn23)cc1	PNC inhibitor inconclusive, HPGD inh inconclusive
CC1CCCN(C(=O)c2cc(F)c(F)cc2Cl)C1 (centres undefined)	PNC inhibitor inconclusive, HPGD inh 6.3µM
COC1=C(Nc2ccc(C)cc2)C(=O)c2ccccc2C1=O	HPGD inh 11µM (no result: IMPase inh, 15-hLO-2 inh)
Cc1ccc(NC(=S)NCCc2ccc(S(N)(=O)=O)cc2)cc1C	PNC inhibitor -109 (no result: IMPase Li cell, HPGD inh, 15-hLO-2 inh)
COc1ccc(NC(=O)CSc2nc(O)cc(=O)n2-c2ccccc2OC)cc1	12-hLO inh 7.1µM
Cc1cc(C)cc(Oc2c(C(F)(F)F)oc3cc(OCC(=O)NC4CCCCC4)ccc3c2=O)c1	none (no result: IMPase Li cell, PNC inhibitor, HPGD inh, 15-hLO-2 inh, 12-hLO inh)
COc1ccccc1NC(=O)CSc1c2c(nc3ccccc13)CCC2	none (no result: IMPase inh, 15-hLO-2 inh)
CCOC(=O)c1cc(C#N)c(SCC(=O)c2cc(C#N)c(SC)nc2C)[nH]c1=O	HPGD inh 1.4µM
Cc1ccc(C(=O)N(c2ccc(C)cc2)S(=O)(=O)c2ccc(Cl)cc2)cc1	none (no result: IMPase Li cell, PNC inhibitor, HPGD inh, 15-hLO-2 inh, 12-hLO inh)
CCCS(=O)(=O)c1nc(S(=O)(=O)c2ccc(C)cc2)c(NCCN2CCOCC2)s1	PNC inhibitor -107
COc1ccc(S(=O)(=O)N(CC(=O)Nc2ccccc2Br)Cc2ccccc2)cc1	none (no result: IMPase Li cell, PNC inhibitor, HPGD inh, 15-hLO-2 inh, 12-hLO inh)
O=C1Oc2ccccc2C(=O)/C1=C\N1C(=O)N/C(=C\c2ccccc2O)C1=O	none (no result: PNC inhibitor, IMPase inh)
Cc1cc(=O)[nH]c(N/N=C/c2cccs2)n1	PNC inhibitor inconclusive (no result: IMPase inh, 15-hLO-2 inh)
Cc1ccc(C(=O)c2oc3ccccc3c2NC(=O)Cc2ccccc2)cc1	none (no result: IMPase Li cell, PNC inhibitor, HPGD inh, 15-hLO-2 inh, 12-hLO inh)
Cc1ccc(S(=O)(=O)N(CC(=O)N2CCc3ccccc3C2)c2ccc(C)c(C)c2)cc1	none (no result: IMPase Li cell, PNC inhibitor, HPGD inh, 15-hLO-2 inh, 12-hLO inh)
Cc1ccc(NC(=S)NNC(=O)C2CC2c2ccc(C)cc2)cc1 (centres undefined)	PNC inhibitor -100.0 (no result: 15-hLO-2 inh)
O=C(c1cccs1)N(Cc1ccco1)Cc1cc2ccccc2[nH]c1=O	PNC inhibitor -117
